Experimental findings from PubChem BioAssay AID1318 (The Scripps Research Institute Molecular Screening Center, 2008) are described below.

Structures are written as SMILES. Screen size: about 1,200 compounds; about 160 (13%) were called active.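 Rule for the calls: active = activation above the solvent-only control well mean plus 3 SD, set per screening run (cut at about 120% in these data); inactive = the rest.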 The list is a sample of the results.

The nature of this test: STAT1 reporter activators, IFN-gamma induced, counter-screen for STAT3 activator project, cell-based, NIH 3T3, luciferase luminescence (AID 1318).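 Note: 100% = IFN-gamma with DMSO median signal so 100% means no change.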 The conditions noted are these: NIH 3T3 STAT1-luciferase reporter, at 5.7 µM, stronger effect = higher value. (A counterscreen serves to expose hits that act by an unwanted route or on another target.)
As for `Cc1cccc(N(CC(=O)N=Nc2c(O)[nH]c3ccccc23)S(C)(=O)=O)c1C`, the activation (% of control) was 107% (inactive).
For `CSCCC(NC(=O)c1ccco1)C(=O)OCC(=O)Nc1ncc(Cl)c(C)c1Cl` (stereo not given) the value was 105% (inactive); for `COc1cc(OC)cc(C(=O)N[C@H](C(=O)Nc2nc3ccccc3[nH]2)C(C)C)c1`, 109% (inactive).
Next, `Cc1ccc(N=Nc2c(C)[nH]n(-c3ccccc3)c2=O)cc1`: 106% (inactive); `COC(=O)c1[nH]c2cccc(C)c2c1NC(=O)CN1CCCc2ccccc21`: 93.5% (inactive); `COc1ccc(C)cc1NC(=O)c1[nH]c(C)c(C(C)=O)c1C`: 100% (inactive).
For `C/C(=N\NC(=O)CNc1cccc2ccccc12)c1ccc(Br)s1` the value was 92.6% (inactive).
As to `COc1cccc(/C=C(/CC(=O)Nc2ccc(N3CCOCC3)cc2)c2nc3ccccc3s2)c1`, the activation (% of control) was 99.9% (inactive).
As for `CCOC(=O)C1CCN(c2ncnc3c2oc2ccc(Br)cc23)CC1`, the activation (% of control) is 92.6% (inactive).
As for `C=CCCC(=O)Nc1nc(C)c(-c2csc(Nc3ccc(Cl)cc3)n2)s1`, the activation (% of control) is 104% (inactive).
In the case of `COc1ccccc1N1CCN(C(=O)c2cc3c(-c4ccc(Cl)cc4)nn(C)c3s2)CC1`, the activation (% of control) was 93.1% (inactive).
With `Cc1ccc(Nc2nc(-c3sc(NC(=O)c4ccccc4)nc3C)cs2)cc1`, the activation (% of control) is 105% (inactive).
On to `O=C(C1CCN(S(=O)(=O)Cc2ccccc2)CC1)N1CCCc2ccccc21`, for which the activation (% of control) is 105% (inactive).
`COc1ccccc1-c1nnc(SCC(=O)N2CC(C)CC(C)C2)o1` (stereo not given): the activation (% of control) was 97% (inactive).
In the case of `CCOC(=O)c1c(-c2cccc(C)c2)csc1NC(=O)c1c(-c2ccccc2)noc1C`, the activation (% of control) was 117% (inactive).
For `CCn1c(SCC(=O)N/N=C/C=C/c2ccccc2[N+](=O)[O-])nnc1-c1ccccc1` the value was 89.9% (inactive); for `COc1nc(N=C(N)N)nc2c(C)cccc12`, 102% (inactive); for `Fc1ccc2nc(-c3ccccc3)nc(SCc3nnc(-c4ccccc4)o3)c2c1`, 96.5% (inactive).
For `COC(=O)c1[nH]c2ccccc2c1NS(=O)(=O)c1ccc(OC)cc1OC` the value was 92.3% (inactive); for `Cn1cccc1C(=O)Nc1nccs1`, 104% (inactive); for `O=C(O)CSCc1nc2ccccc2s1`, 120% (active).
Turning to `Oc1c(C=Nc2cccc3nsnc23)ccc2ccccc12`, the activation (% of control) is 95.4% (inactive).
With `Cc1cccc(C(=O)Nc2nnc(Cc3c[nH]c4ccccc34)s2)c1`, the activation (% of control) was 92.4% (inactive).
On to `Cc1ccc(S(=O)(=O)Nc2nc3ccccc3nc2N2CCc3ccccc3C2)cc1`, for which the activation (% of control) was 105% (inactive).
Consider `CC(C)CNC(=O)COC(=O)/C=C/c1ccccc1[N+](=O)[O-]`, for which the activation (% of control) is 89.1% (inactive).
Consider `CN1CCN(c2ccc([N+](=O)[O-])c(Sc3nc4ccccc4[nH]3)c2)CC1`, for which the activation (% of control) was 96.2% (inactive).
In the case of `NC(=O)CSc1c[nH]c2ccccc12`, the activation (% of control) was 99.4% (inactive).
For the molecule `N#Cc1ccccc1NC(=O)COc1c(Br)cc(Br)c2cccnc12`, the activation (% of control) is 85.6% (inactive).
In the case of `COc1ccccc1-c1nnc(NC(=O)c2ccc3ncsc3c2)o1`, the activation (% of control) is 137% (active).
For the molecule `CCCCC(=O)Nc1nc(C)c(-c2csc(Nc3ccc(Cl)cc3)n2)s1`, the activation (% of control) is 102% (inactive).
Regarding `COc1ccc(-c2c3c(=O)n(C)c(=O)n(C)c3cn2-c2cccc(OC)c2)cc1`, the activation (% of control) was 101% (inactive).
With `Cn1nc(-c2ccc(Cl)cc2)c2cc(C(=O)NCc3ccco3)sc21`, the activation (% of control) was 94.9% (inactive).
As for `CCOC(=O)CN(C)Cc1c[nH]c2ccccc12`, the activation (% of control) was 88.5% (inactive).
Consider `CCNCc1cc2cc(C)ccc2[nH]c1=O`, for which the activation (% of control) is 98.7% (inactive).
For the molecule `COCCCNc1nc2c(-c3cccc(C(F)(F)F)c3)nnn2c2ccccc12`, the activation (% of control) was 98.4% (inactive).
`Cc1ccc(NC(=O)c2cc([N+](=O)[O-])ccc2Cl)c(O)c1`: the activation (% of control) is 99.1% (inactive).
Next, `COc1cccc(NC(=S)C(C#N)=C2N(C)c3ccccc3N2C)c1`: 103% (inactive).
For `Cc1cccc(C(=O)N2CCc3c([nH]c4ccccc34)C2CC(C)C)n1` (stereo not given) the value was 118% (inactive); for `O=C(Cc1c[nH]c2ccccc12)OCCOC(=O)Cc1c[nH]c2ccccc12`, 94.1% (inactive).
For `O=C(Nc1cc(C(F)(F)F)ccc1Cl)c1cc(C2CC2)on1`, the activation (% of control) is 98.3% (inactive).
For `COC(=O)c1[nH]c2ccccc2c1NC(=O)CN1CCCc2ccccc21`, the activation (% of control) was 106% (inactive).
On to `COc1cc(NS(=O)(=O)c2ccc(N/C=C(\C=O)c3nc4cc(Cl)ccc4o3)cc2)nc(OC)n1`, for which the activation (% of control) is 93.1% (inactive).
For `Oc1cccc2ccc(/C=C/c3ccc(Br)s3)nc12` the value was 103% (inactive).
Next, `c1ccc(-c2cn3c(n2)CCc2ccc4cccnc4c2-3)cc1`: 94.3% (inactive).
For `Cc1nc(N=C(N)N)nc2c(C)cccc12` the value was 104% (inactive).
Take `COc1ccc(NC(=O)ON=C2c3ccccc3-c3ccccc32)cc1`: the activation (% of control) is 107% (inactive).
For `Oc1cccc(C2c3[nH]c4ccccc4c3CCN2Cc2cnn(-c3ccccc3)c2)c1` (stereo not given) the value was 93.5% (inactive); for `COc1ccc([N+](=O)[O-])cc1C1NN=C(c2cccc3ccccc23)S1` (stereo not given), 120% (inactive).
`C/C(=N\c1nc2ccccc2n1C)c1cc(Cl)ccc1O`: the activation (% of control) was 92.8% (inactive).
For `CSc1nc2sc3c(c2c(=O)[nH]1)CCc1ccccc1-3` the value was 95.8% (inactive); for `COc1ccc(C2c3[nH]c4ccccc4c3CCN2CCCn2cccn2)cc1C` (stereo not given), 95.6% (inactive).
Consider `CCOC(=O)N1CCN(CC(=O)Nc2cc(C)nn2-c2nc3ccccc3s2)CC1`, for which the activation (% of control) is 101% (inactive).
For `CCSc1nnc(-c2cc3c(s2)-c2ccccc2CC3)o1` the value was 132% (active); for `Cc1ccc(C2=NN(C)c3nc4ccccc4n3C2)cc1`, 101% (inactive).
Next, `CSc1nc(N(C)NC(=O)c2cccc(C)c2)c2ccccc2n1`: 107% (inactive).
On to `COc1ccccc1C1C2=C(COC2=O)Nc2cc3c(cc21)OCO3` (stereo not given), for which the activation (% of control) was 116% (inactive).
Turning to `O=c1[nH]c(CSc2ncc(-c3ccc(F)cc3)n2Cc2ccco2)nc2ccccc12`, the activation (% of control) was 100% (inactive).
For `Cc1ccc(/C=N/NC(=O)COc2ccccc2-c2ccccc2)cc1`, the activation (% of control) is 114% (inactive).
Next, `CN1C(=O)/C(=C\c2cc(Br)cs2)c2ccccc21`: 116% (inactive); `O=C1CCCN1CCCNc1ncnc2c1[nH]c1ccccc12`: 82.6% (inactive); `Cc1ccc(-c2cc(C(=O)Nc3nn[nH]n3)c3ccccc3n2)c(C)c1`: 97.5% (inactive).
For the molecule `COc1ccc(/C=N/Nc2ncnc3sc4c(c23)CCCC4)cc1O`, the activation (% of control) is 139% (active).
For `O=C(NCc1ccco1)c1cccn2c(=O)c3c4c(sc3nc12)CCCC4` the value was 87% (inactive).
For `OC(COc1ccc2ccccc2c1)CN1CCOCC1` (stereo not given) the value was 118% (inactive); for `COc1ccc(Cl)cc1NC(=O)c1oc(C)nc1C`, 98.8% (inactive); for `N#Cc1c(C(F)(F)F)cc(-c2ccc(Cl)cc2)nc1SCC(=O)O`, 113% (inactive).
On to `C=CCn1c(-c2ccccc2OCC)n[nH]c1=S`, for which the activation (% of control) is 112% (inactive).
Take `O=C(O)CS/C(=C\c1ccc(F)cc1)c1nc2ccccc2s1`: the activation (% of control) is 112% (inactive).
With `CC(=O)Nc1ccc(NC(=O)COc2ccccc2C(=O)Nc2cccc(Cl)c2Cl)cc1`, the activation (% of control) was 100% (inactive).
Next, `O=[N+]([O-])c1ccc(N2CCN(S(=O)(=O)c3ccc4ccccc4c3)CC2)cc1NCc1ccco1`: 110% (inactive); `Cc1csc2ncc(C(=O)N(Cc3ccccc3)c3ccccn3)c(=O)n12`: 103% (inactive); `CCCS(=O)(=O)Nc1c(C(=O)O)[nH]c2ccccc12`: 94.9% (inactive).
Take `CCOc1ccc(C2c3[nH]c4ccccc4c3CCN2Cc2cn(CC)nc2C)cc1` (stereo not given): the activation (% of control) is 112% (inactive).
Next, `Cc1nc2ccccc2cc1O`: 87.9% (inactive); `Cc1ccc(OCc2nnc(SC3CCc4ccccc4C3=O)n2C)cc1` (stereo not given): 132% (active).
